Source: paper PMC5540273 (PLoS ONE, 2017)

Legend:
Conditions in all cases: concentration: 1 μM, replicates: in singlicate; n = 1
JNK1 = system: T1, JNK1
T1 construct: gene MAPK8

JNK2 = system: T2, JNK2
T2 construct: gene MAPK9

JNK3 = system: T3, JNK3
T3 construct: gene MAPK10

KIT-autoinhibited = system: KIT-autoinhibited
KIT = system: KIT
LATS1 = system: LATS1
LATS2 = system: LATS2
LCK = system: LCK
LIMK1 = system: LIMK1
LIMK2 = system: LIMK2
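Further: KINOMEscan kinase panel screen.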

Row | Structure (SMILES) | %Inh (JNK1) | %Inh (JNK2) | %Inh (JNK3) | %Inh (KIT-autoinhibited) | %Inh (KIT) | %Inh (LATS1) | %Inh (LATS2) | %Inh (LCK) | %Inh (LIMK1) | %Inh (LIMK2)
1 | Cl.O=S(=O)(c1cccc(F)c1)c1ccc(Nc2ncnc3cc(Br)sc23)cc1Cl [GSK306886] | 0% | 7% | 4% | 0% | 34% | 0% | 0% | 15% | 33% | 3%
2 | CCn1c(-c2ccncc2)nc2cnccc21 [SB-735216] | 23% | 11% | 17% | 10% | 0% | 17% | 9% | 0% | 12% | 0%
3 | Fc1cccc(COc2ccc(Nc3ncnc4nn5ccccc5c34)cc2Cl)c1 [GW689066] | 11% | 10% | 0% | 0% | 0% | 0% | 0% | 5% | 0% | 0%
4 | N#Cc1ccc(Oc2ccc(Nc3ncnc4cc[nH]c34)cc2Cl)cc1 | 58% | 9% | 20% | 3% | 31% | 22% | 23% | 0% | 13% | 0%
5 | CCc1nc(-c2cccc(N(C)S(=O)(=O)c3ccccc3)c2)c(-c2ccnc(Nc3ccc(N4CCN(C(C)=O)CC4)nc3)n2)s1 [GSK1645895] | 23% | 30% | 22% | 8% | 19% | 0% | 20% | 44% | 31% | 0%
6 | Fc1cccc(COc2ccc(Nc3ncnc4cc[nH]c34)cc2Cl)c1 | 33% | 17% | 46% | 6% | 24% | 26% | 25% | 25% | 22% | 17%
7 | Cc1ccc(O)cc1Nc1cc(C(F)(F)F)nc2ccc(-c3ccncc3)cc12 [GW630823] | 0% | 0% | 0% | 0% | 14% | 0% | 0% | 14% | 21% | 15%
8 | CS(=O)(=O)CCNCc1ccc(-c2ccc3ncnc(Nc4ccc(OCc5ccccc5)c(Cl)c4)c3c2)o1.Cl [GW574783] | 18% | 4% | 0% | 0% | 10% | 0% | 11% | 30% | 0% | 1%
9 | CNc1nccc(-c2c(-c3ccc(F)cc3)ncn2C2CCN(C)CC2)n1 [SB-222903] | 0% | 69% | 43% | 0% | 0% | 2% | 0% | 0% | 0% | 0%
10 | CC(C)N1CCC(n2cnc(-c3ccc(F)cc3)c2-c2ccnc(N)n2)CC1 [SB-223132] | 23% | 12% | 0% | 0% | 0% | 0% | 0% | 14% | 0% | 9%
11 | Cl.c1ccc(Cn2ncc3cc(Nc4ncnc5ccccc45)ccc32)cc1 [GW273749] | 5% | 5% | 0% | 0% | 4% | 0% | 0% | 15% | 0% | 75%
12 | O=C(c1ccc(-c2cc(-c3c[nH]nc3-c3ccccn3)ccn2)cc1)N1CCCC1 [GW792479] | 27% | 0% | 0% | 0% | 11% | 0% | 0% | 3% | 0% | 0%
13 | Cl.c1ccc(Cn2ccc3cc(Nc4ncnc5ccccc45)ccc32)cc1 [GW275568] | 0% | 23% | 16% | 0% | 41% | 0% | 22% | 41% | 8% | 15%
14 | C[C@H]1CC[C@@H](C(=O)Nc2ccccc2)CN1c1cc(-c2ccc3c(N)n[nH]c3c2)nc(N)n1 [GSK2283293] | 5% | 25% | 1% | 16% | 1% | 0% | 9% | 5% | 0% | 0%
15 | Cn1cc(-c2ccc3c(c2)CCN3C(=O)Cc2cccc(C(F)(F)F)c2)c2c(N)ncnc21 [GSK2606414] | 1% | 0% | 0% | 0% | 87% | 0% | 0% | 20% | 0% | 9%
16 | CCC(CC)(CC)n1cnc2c(N)ncnc21 [SKF-97620] | 29% | 24% | 4% | 0% | 0% | 24% | 0% | 14% | 10% | 0%
17 | COc1cc2c(Nc3cccc(NC(=O)c4ccccc4)c3)ncnc2cc1OCCCN1CCOCC1 [GSK223810] | 34% | 58% | 31% | 0% | 93.4% | 0% | 0% | 84% | 13% | 7%

Row | Structure (SMILES) | %Inh (JNK1) | %Inh (JNK2) | %Inh (JNK3) | %Inh (KIT-autoinhibited) | %Inh (KIT) | %Inh (LATS1) | %Inh (LATS2) | %Inh (LCK) | %Inh (LIMK1) | %Inh (LIMK2)
18 | Nc1nccc2scc(-c3ccc4c(c3)CCN4C(=O)Cc3cc(F)ccc3F)c12 [GSK2587663] | 22% | 26% | 8% | 0% | 64% | 0% | 8% | 22% | 4% | 13%
19 | Fc1cccc(COc2ccc(Nc3ncnc4sc(-c5ccc[nH]5)cc34)cc2Cl)c1 [GW707818] | 1% | 15% | 0% | 0% | 16% | 9% | 0% | 8% | 9% | 17%
20 | CCCc1ccc(S(=O)(=O)NC2CCN(c3ccnc(Nc4ccc(OC)cc4)n3)C2)cc1 (stereo not drawn) [GSK1379737] | 20% | 21% | 0% | 0% | 37% | 0% | 0% | 16% | 0% | 100%
21 | Cc1cc(N2CCC(NS(=O)(=O)c3ccc(F)cc3)CC2)nc(Nc2cccc(C#N)c2)n1.O=C(O)C(F)(F)F [GSK1653537] | 16% | 17% | 0% | 0% | 0% | 0% | 0% | 10% | 0% | 0%
22 | COc1ccc(Nc2nccc(N3CCC(NC(=O)Nc4ccc5c(c4)OCO5)C3)n2)cc1 (stereo not drawn) [GSK1379745] | 18% | 20% | 20% | 0% | 48% | 0% | 0% | 24% | 0% | 26%
23 | Cc1ccc(NC(=O)c2cccc(C#N)c2)cc1-c1ccc(C(=O)Nc2ccncc2)cc1 [GSK1398463] | 25% | 16% | 17% | 13% | 100% | 19% | 0% | 83% | 28% | 14%
24 | O=c1cc(N2CCOCC2)nc2n(Cc3cccc(Cl)c3)ccn12 [GSK2296823] | 21% | 12% | 7% | 4% | 11% | 0% | 46% | 17% | 15% | 0%
25 | Nc1n[nH]c2nnc(-c3ccccc3)cc12 [SB-517389] | 27% | 5% | 0% | 0% | 1% | 0% | 0% | 0% | 19% | 3%
26 | COc1ccc(NC(=O)Nc2ccc(C)c(-c3ccc(C(=O)Nc4ccncc4)cc3)c2)cc1 [GSK1398475] | 5% | 4% | 0% | 0% | 100% | 0% | 6% | 47% | 0% | 22%
27 | CSc1ccc(NC2=C(c3ccccc3Cl)C(=O)NC2=O)cc1 [SB-342411] | 1% | 1% | 0% | 0% | 25% | 5% | 23% | 18% | 0% | 7%
28 | OCCOCCn1ccc2ncnc(Nc3ccc(Oc4cccc(Cl)c4)c(Cl)c3)c21 | 0% | 0% | 0% | 0% | 0% | 0% | 0% | 41% | 0% | 0%
29 | Cl.Cl.c1ccc(-c2cc3ccncc3cc2OC2CCNCC2)cc1 [GSK1122999] | 14% | 15% | 0% | 0% | 18% | 33% | 50% | 38% | 18% | 34%
30 | O=C(CCO)NCCn1ccc2ncnc(Nc3ccc(Oc4cccc(C(F)(F)F)c4)c(Cl)c3)c21 | 8% | 0% | 1% | 0% | 0% | 5% | 2% | 26% | 0% | 0%
31 | FC(F)(F)c1cc(Nc2nccc(-c3c(-c4ccc(Cl)cc4)nn4ncccc34)n2)ccc1Cl [GW829351] | 8% | 58% | 65% | 1% | 38% | 0% | 0% | 0% | 0% | 0%
32 | Nc1nc(-c2ccc3c(N)n[nH]c3c2)cc(N2CCC[C@@H](C(=O)Nc3ccccc3)C2)n1.O=C(O)C(F)(F)F.O=C(O)C(F)(F)F [GSK2288359] | 0% | 0% | 0% | 4% | 25% | 0% | 16% | 0% | 10% | 7%
33 | COC(=O)c1cccc(NC(=O)NCCNc2ccnc(Nc3ccc(F)cc3)n2)c1 [GSK1379883] | 18% | 25% | 7% | 0% | 23% | 0% | 0% | 5% | 0% | 19%
